Among the data in article PMC12136788 are binding signal values, retold here.

First the molecules themselves.
T1: UNK ZnF1-3 (human, UniProt Q9C0B0 31-174)
T1 sequence: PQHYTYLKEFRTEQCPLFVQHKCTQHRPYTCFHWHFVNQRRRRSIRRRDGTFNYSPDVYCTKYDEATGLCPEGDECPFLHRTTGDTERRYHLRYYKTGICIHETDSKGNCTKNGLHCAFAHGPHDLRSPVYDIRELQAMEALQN

B1: 90994690_90994914_4067_CDS_ENSMUSG00000040687_ENSMUST00000111370|mouse|control|control (ssRNA)
RNA: GGGAGUUCUACAGUCCGACGAUCGAGGUACCUGUCGAUCAUUUCCUGAGGACCCUGGUCCAUACCCAUUCCUUCUCUUUCCAACAUUACAGCAUCUAAGAAUGCAUCUUCCCAGAACUGCAUUUGGUCCCAUAAGGUAGAACGCAACAGAGGAUUGAGCAUCA
B2: chr7:130129250:130129251:+_ENSMUSG00000030779_ENSMUST00000052135|mus_mus|FALSE|FALSE (ssRNA)
RNA: GGGAGUUCUACAGUCCGACGAUCCUCCUCUGGUAAGAAGGGUGGUUUCUCUUUCUUCCCGAUUGCAUAGGCCUCUGCAUCUAUAGUUGGUAUUGCAUAUUUUCCAGUGUUUGUAAGCAUUGCACCUUUCAUGUUAGGAUCUUUCAACAGAGGAUUGAGCAUCA
B3: chr14:89338683:89338684:+_ENSG00000165533_ENST00000346301|hu_hu|hu_hu_hu_mus_False|38_98 (ssRNA)
RNA: GGGAGUUCUACAGUCCGACGAUCGUGGUUGUUGUGGACCAGAGCCAGCCUGAAGCAUUGGUGGGCCAAGUUUGUAUCUCCGAUUCCCACAGCUAUGUGUCCCAAGUUGUACCAGACAUCAGCUGCCUCUUCUUCAUUUUCAGCCAACAGAGGAUUGAGCAUCA
B4: chr3:179287964:179287965:+_ENSG00000136518_ENST00000429709|hu_hu|hu_hu_hu_mus_True|68_68 (ssRNA)
RNA: GGGAGUUCUACAGUCCGACGAUCCUUGAGUGGUGAGAUGGCCUCCAUGUUCUCCCUGGGCACGCGGAGAGCAUUAGUGUCUAUGUAGUAGGUGGGCCCGCCCUGCUUGCCUUUGUCACCAUCAAUCUCCAUCAUUGUACUUCCCAACAGAGGAUUGAGCAUCA
B5: chr7:117217587:117217588:+_ENSMUSG00000061079_ENSMUST00000084727|mus_hu|FALSE|FALSE (ssRNA)
RNA: GGGAGUUCUACAGUCCGACGAUCGAUAUAAGCUGUGGUACCAUCUUCCAGCUGAACCGCCUGUAAUGCACUCUGGUCAUAACUAUUACUUUUAGGUAUGGGUACAUGUUGAACAUAGGCCGCAGAACCAUCUUCCAACUGAAUCAACAGAGGAUUGAGCAUCA
B6: chr5:95152273:95152274:-_ENSG00000173221_ENST00000237858|hu_mus|motif|central (ssRNA)
RNA: GGGAGUUCUACAGUCCGACGAUCCAGCCGAGUCAUCAGCUCCCCAGUCUGUUGCAUGGAGAUUAGAUCACUGCAUCCGCCGGUGCAGUCUUUACCUAUGAAGACCCGAGGAACUGUUCUCGCUCCGGUGAGCUGUUGUAAAUACAACAGAGGAUUGAGCAUCA
B7: 12280944_12281064_4437_CDS_ENSMUSG00000032625_ENSMUST00000046121|mouse|control|control (ssRNA)
RNA: GGGAGUUCUACAGUCCGACGAUCGGGCUGGGUGCAGGUUUCCUCCAAAACUAUUUGUUUAUUACCAUCUAUGAUGAGCUCUGUGUUAGCACAGAACUCUUCGUCCACCACUUUGCUGAAAUCCUCAGCUGAGCCAUCACUCACCAACAGAGGAUUGAGCAUCA
B8: chr9:37780659:37780660:-_ENSG00000107371_ENST00000396521|hu_hu|FALSE|FALSE (ssRNA)
RNA: GGGAGUUCUACAGUCCGACGAUCGGUUCACCUGAAAAAACCCAUAGUUUUUUGCCUCAACUGACCUGUAAAAAAGUCCACCUAUAUCAACUUUCUGCCAAUCUGGAGAAGAUCUGUUUUCUUUGAUCUGACGUCAUGUGUUCACAACAGAGGAUUGAGCAUCA
B9: 65006457_65008074_834_CDS_ENSMUSG00000029920_ENSMUST00000031984|mouse|control|control (ssRNA)
RNA: GGGAGUUCUACAGUCCGACGAUCUGUUGAUUCAAUCAACUUUAGAAGAUCACUGUCACUUCUUUGUGGAAACAGUUCCUUCAAUGUCUGAAGCUUAGCAUCUUUAAGAUCUUCCAAUUCUGAAAGGUCUUCCAGUUCUGAACUCAACAGAGGAUUGAGCAUCA
B10: chr15:79189586:79189587:+_ENSG00000185787_ENST00000426013|hu_hu|motif|central (ssRNA)
RNA: GGGAGUUCUACAGUCCGACGAUCUGAAAACACUGGCAGCAAUUUUGAAAUGAAAAAAAAAAAGAAAGAAGAAAAAAGGAGCGGUUACCCCCUUUUAUUUUUUCUCUGUUUAAAAUCAAACAGAAAACAAACAUCAAUUGUUAUCAACAGAGGAUUGAGCAUCA
B11: chr7:75956504:75956505:-_ENSG00000170027_ENST00000307630|hu_mus|FALSE|FALSE (ssRNA)
RNA: GGGAGUUCUACAGUCCGACGAUCAUAGAACUGCAUGUCACUAUAGCAACAUCCAAAACAGAUCAAUCUGUUACAAUCACUAUUUGGUAAAGCAAACUUUACCCCUGAAAGGAAAAAAUUAAAUUAAAAAAAAGAAGUUUAAAACAACAGAGGAUUGAGCAUCA
B12: chr7:75956504:75956505:-_ENSG00000170027_ENST00000307630|hu_mus|motif|central (ssRNA)
RNA: B11 RNA with U80G, A81G
B13: 54532588_54532708_162_CDS_ENSMUSG00000073678_ENSMUST00000097739|mouse|control|control (ssRNA)
RNA: GGGAGUUCUACAGUCCGACGAUCGAAUUUAAAUGUAUCCUUUUUUUUUUCCCCUAAAAAAGGGAUGUAAAAAAUCCAAUAUGAAACAGAAAAAGUACACAUGAAAUACAAAAUACACUGUCUGUUUGGCUCUGGAGCAGUUAGCAACAGAGGAUUGAGCAUCA
B14: chr15:79189586:79189587:+_ENSG00000185787_ENST00000426013|hu_hu|FALSE|FALSE (ssRNA)
RNA: B10 RNA with G82U, G83A

Positions count from the first letter of the chain named. In all, about 24,000 sequences were measured (“enrichment r”: median about 0.99, highest 2% from about 3.7 on). The full list was thinned out, with the highest values kept by preference.

This assay concerns the target T1, UNK ZnF1-3. The assay can be described thus: nsRBNS (natural sequence RNA bind-n-seq); RBNS binding buffer (assumed for nsRBNS): 25 mM Tris pH 7.5, 150 mM KCl, 3 mM MgCl2, 0.01% Triton X-100, 500 ug/ml BSA, 20 U/ml SUPERase-In, 4 C; UNK is unkempt and MSI1 is Musashi-1; names of the RNAs are library labels; protein concentration not given here; high values mean tight binding.
With B1, the binding signal was 0.917 enrichment R. In the case of B2, the binding signal came to 0.384 enrichment R.

For B3, the binding signal was determined as 0.877 enrichment R.

As to B4, the binding signal amounted to 0.757 enrichment R. For B5, the binding signal was determined as 0.834 enrichment R. For the molecule B6, the binding signal worked out at 1.01 enrichment R. Regarding B7, the binding signal turned out to be 0.732 enrichment R. With B8, the binding signal was determined as 0.913 enrichment R. On to B9, for which the binding signal came to 0.355 enrichment R. Turning to B10, the binding signal came to 3.68 enrichment R. For B11, the binding signal stood at 9.16 enrichment R. The same measure for B12: 6.25 enrichment R; for B13: 1.05 enrichment R; for B14: 3.39 enrichment R.
